# What was measured:
# [1] = qHTS profiling of the MIPE4 collection as inhibitors of Plasmodium falciparum (3D7) proliferation (AID 743344);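 also: scaled between DMSO vehicle wells and 0.29 µM artemisinin as full inhibition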; settings: P. falciparum 3D7 in erythrocytes, SYBR Green DNA fluorescence, 72 h; at 28.5 µM
# Procedure, shortened: (§1)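 Parasite DNA was quantified by SYBR Green I fluorescence (ex 485, em 535 nm) after overnight lysis in saponin/Triton buffer at room temperature. Cultures at 0.3% parasitemia and 2.5% hematocrit were first exposed to compound for 72 h at 37 C; signals were normalised to artemisinin (0.29 uM) and vehicle wells.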
# [2] = qHTS profiling of the MIPE4 collection as inhibitors of Plasmodium falciparum (DD2) proliferation (AID 743345); settings: P. falciparum Dd2 in erythrocytes, SYBR Green DNA, 72 h; at 28.5 µM unless noted
# Procedure, shortened: as §1
# [3] = qHTS profiling of the MIPE4 collection as inhibitors of Plasmodium falciparum (DD2) proliferation (Rep 2) (AID 743346); settings: P. falciparum Dd2 in erythrocytes, SYBR Green DNA, 72 h; at 28.5 µM
# Procedure, shortened: as §1
# [4] = qHTS profiling of the MIPE4 collection as inhibitors of Plasmodium falciparum (HB3) proliferation (AID 743347);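 also: plate controls were DMSO vehicle wells for no effect and artemisinin wells for full effect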; settings: P. falciparum HB3 in erythrocytes, SYBR Green DNA, 72 h; at 28.5 µM
# Procedure, shortened: as §1
# [5] = High-throughput drug toxicity screening in the BPDCN cell line Gen2.2 (AID 1224824); settings: Gen2.2 BPDCN cells; at 45.8 µM (top of the series);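 also: cells exposed to compounds for 48 h before reading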
# Procedure, shortened: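 CellTiter-Glo luminescence read after 48 h compound exposure at 37 C defines viability; percent activity set with DMSO as 100% and bortezomib (9.2 uM final) as 0%. 500 exponentially growing cells per well, RPMI plus 10% FBS.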
# [6] = High-throughput drug toxicity screening in the BPDCN cell line Cal-1 (AID 1224825); settings: Cal-1 BPDCN cell viability, qHTS; at 45.8 µM (top of the series)
# Procedure, shortened: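 Percent activity derived from CellTiter-Glo luminescence, scaling DMSO to 100% and 9.2 uM final bortezomib to 0%. BPDCN Cal-1 cells (500/well, RPMI plus 10% FBS) incubated with compounds 48 hours at 37C before reading.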
SMILES,"parasite growth, % of DMSO control [1] [%]","parasite growth remaining, % of DMSO control (lower = more inhibition) [2] [%]","parasite growth, % of control (lower = inhibition) [3] [%]","growth, % of control [4] [%]","cell viability, % of control (lower = more cytotoxic) [5] [%]",viability (% of control) [6] [%]
O=C1CCC[C@@H]2[C@H]3CCCN4CCC[C@@H](CN12)[C@@H]34,91.5,97.9,95.1,96.2,219,120
Clc1ccccc1C(c1ccccc1)(c1ccccc1)n1cccn1,9.07,34.8,11.6,6.73,108,108
O=S(=O)(CC1CS1)c1ccc(Oc2ccccc2)cc1 (stereo not given),94.4,104,73.8,106,3.87,3.02
CC=C(C)C(=O)O[C@H]1C(C)=C2[C@@H]3OC(=O)[C@@](C)(O)[C@@]3(O)[C@@H](OC(=O)CCC)C[C@](C)(OC(C)=O)[C@@H]2[C@@H]1OC(=O)CCCCCCC,15.2,8.2,16.2,8.71,12.1,2.54
CC(C)N(CCNC(=O)CN1CCCC1=O)C(C)C,101,17.4,121,108,108,111
C=C[C@@H]1CN2CCC1C[C@@H]2[C@@H](O)c1ccnc2ccccc12 (stereo not given in full),15.2,21.4,45.8,17.3,220,93.3
Cc1c(N)nc([C@H](CC(N)=O)NC[C@@H](N)C(N)=O)nc1C(=O)N[C@H](C(=O)N[C@@H](C)[C@H](O)[C@@H](C)C(=O)N[C@@H](C(=O)NCCc1nc(-c2nc(C(=O)NCCC[S+](C)C)cs2)cs1)[C@@H](C)O)C(O[C@H]1O[C@H](CO)[C@H](O)[C@@H](O)[C@@H]1O[C@H]1O[C@H](CO)[C@@H](O)[C@H](OC(N)=O)[C@H]1O)c1cnc[nH]1 (stereo not given in full),11,9.76,15.5,68.4,132,16
CCN1C[C@]2(OC(=O)c3ccccc3NC(C)=O)CC[C@H](OC)[C@@]34[C@H]5CC6[C@@H](OC)C[C@](O)(C(C[C@@H]23)[C@@H]14)[C@@]5(O)[C@@H]6OC,97,94,72.6,85.8,137,108
COC1=C[C@@H]2[C@@H]3Cc4ccc(OC)c(O)c4[C@]2(CCN3C)CC1=O,102,84.4,34.6,106,69.4,12.3
Cc1c(C(=O)c2cccc3ccccc23)c2cccc3c2n1[C@H](CN1CCOCC1)CO3,15.4,47.9,48.7,13.4,17.7,40

# Source: PubChem BioAssay (NCATS)
